Experiment [1] in a line: Natriuretic polypeptide receptor (hNpr1) antagonism - Pilot counterscreen GloSensor control cell line (AID 1347045). Also: potency is read from the fitted curve at half-maximal effect. The method, boiled down: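 HEK293 cGMP-sensor cells; 2% GloSensor reagent 2 h RT; LOPAC compounds in 1:5 titrations 30-50 min; 50 uM SNP 20 min; luminescence pre-read and post-read.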
The target of experiment [2] is Atrial natriuretic peptide receptor 1 (Homo sapiens) (UniProt P16066). Description: Natriuretic polypeptide receptor (hNpr1) antagonism - Pilot screen (AID 1347049).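 Also: HEK293 cells with hNpr1 and GloSensor cGMP luciferase stimulated by 0.1 nM hNppA; agonist-evoked cGMP luminescence read 20 min after hNppA addition.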 Also: potency is read from the fitted curve at half-maximal effect. The method, boiled down:
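Cells expressing receptor plus cGMP biosensor are seeded and incubated overnight at 37C, then loaded with GloSensor reagent (2% final) at room temperature for 2 h. Library compounds go on for 30 min. A pre-read precedes agonist (hNppA, 0.1 nM final) and a 20-min readout.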

In experiment [3] the target is Parathyroid hormone/parathyroid hormone-related peptide receptor (Homo sapiens) (UniProt Q03431). Description: qHTS for PTHR1 Agonists: Optimization Screen against the NCGC LOPAC library (AID 1347079; active = well fitted curve in the direction sought with a large enough effect; an effect the other way counts as inactive or inconclusive;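 also: GloSensor cAMP luminescence in HEK-293 GP2 cells expressing human PTHR1 with IBMX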). The method, boiled down:
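Signal increase flags agonism. GP2 cells, derived from HEK-293, express human PTHR1 and a GloSensor cAMP construct.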

A short description of experiment [4]: qHTS for Inhibitors of the Functional Ribonucleoprotein Complex (vRNP) of Lassa (LASV) Arenavirus: LASV Primary Screen - GLuc reporter signal (AID 1347082; calls by dose curve; tested in HEK293 reporter line; also: series mostly up to about 57 µM; nearly all actives have a fitted effect of over 60% in size).
A short description of experiment [5]: qHTS for Inhibitors of the Functional Ribonucleoprotein Complex (vRNP) of Lassa (LASV) Arenavirus: Viability assay - alamar blue signal for LASV Primary Screen (AID 1347083; calls by dose curve; tested in HEK293 reporter line; also: nearly all actives have a fitted effect of over 80% in size; also: potency is read from the fitted curve at half-maximal effect).
The nature of experiment [6]: qHTS for Inhibitors of the Functional Ribonucleoprotein Complex (vRNP) of Lymphocytic Choriomeningitis Arenaviruses (LCMV): Viability assay - alamar blue signal for LCMV Primary Screen (AID 1347085; calls by dose curve; tested in HEK293 reporter line; also: nearly all actives have a fitted effect of over 80% in size; also: potency is read from the fitted curve at half-maximal effect).
For experiment [7], the target named is Nucleoprotein (Lymphocytic choriomeningitis virus (strain Armstrong)) (UniProt P09992). Description: qHTS for Inhibitors of the Functional Ribonucleoprotein Complex (vRNP) of Lymphocytic Choriomeningitis Arenaviruses (LCMV): LCMV Primary Screen - GLuc reporter signal (AID 1347086). Also: series mostly up to about 57 µM; nearly all actives have a fitted effect of over 70% in size.
Chain of Nucleoprotein (Lymphocytic choriomeningitis virus (strain Armstrong)) (P09992 whole entry, looked up): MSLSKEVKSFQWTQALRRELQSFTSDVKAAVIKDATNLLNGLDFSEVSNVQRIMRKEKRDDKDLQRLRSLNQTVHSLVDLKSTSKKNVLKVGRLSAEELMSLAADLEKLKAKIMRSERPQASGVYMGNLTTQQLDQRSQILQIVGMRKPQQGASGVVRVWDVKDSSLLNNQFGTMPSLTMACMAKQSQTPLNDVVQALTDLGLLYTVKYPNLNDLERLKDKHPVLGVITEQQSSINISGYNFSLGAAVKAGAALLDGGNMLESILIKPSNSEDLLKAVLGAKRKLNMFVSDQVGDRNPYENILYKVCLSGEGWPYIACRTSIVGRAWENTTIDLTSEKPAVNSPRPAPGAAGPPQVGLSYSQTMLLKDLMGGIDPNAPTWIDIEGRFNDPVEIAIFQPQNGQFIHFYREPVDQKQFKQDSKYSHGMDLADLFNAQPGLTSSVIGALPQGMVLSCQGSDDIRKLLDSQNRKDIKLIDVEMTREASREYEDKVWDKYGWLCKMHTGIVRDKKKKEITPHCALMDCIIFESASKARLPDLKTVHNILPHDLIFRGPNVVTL
For experiment [8], the target named is Atrial natriuretic peptide receptor 2 (Homo sapiens) (UniProt P20594). Description: Natriuretic polypeptide receptor (hNpr2) antagonism - Pilot subtype selectivity assay (AID 1347050). Also: potency is read from the fitted curve at half-maximal effect. The method, boiled down:
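Read-out: GloSensor luminescence (CCD imager), baseline vs post-stimulation. HEK293 cells expressing hNpr2; compounds pre-incubated 30-50 min at ambient temperature; hNppC 1 nM final, 20 min.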

The nature of experiment [9]: NS1 protein of Zika virus - qHTS assay to identify small molecule inhibitors in human HEK 293 cells (AID 1347053; active = well fitted curve in the direction sought with a large enough effect; an effect the other way counts as inactive or inconclusive; also: series mostly up to about 46 µM; nearly all actives have a fitted effect of over 55% in size). The method, boiled down: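 In this cell-based screen, HEK 293 cultures received compound for one hour before Zika MR766 at MOI = 0.5. NS1 was quantified 24 hours later by TR-FRET, normalized to virus-free wells and infected wells.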
For experiment [10], the target named is T1, Tyrosine-protein phosphatase non-receptor type substrate 1 (Homo sapiens) + Leukocyte surface antigen CD47 (Homo sapiens) (UniProt P78324+Q08722). Description: CD47-SIRPalpha protein protein interaction - LANCE assay qHTS validation (AID 1347057; active = well fitted curve in the direction sought with a large enough effect in the signal ratio, with a control signal flat, not every such curve was filed as active; the % refers to the signal ratio; also: series mostly up to about 38 µM). The method, boiled down:
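Inhibition of soluble CD47/SIRPalpha ectodomain association by titrated compounds, measured as 665/615 nm time-resolved FRET ratio after sequential 30 min room-temperature incubations.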

Experiment [11] has as its target T1, Tyrosine-protein phosphatase non-receptor type substrate 1 (Homo sapiens) + Leukocyte surface antigen CD47 (Homo sapiens). Description: CD47-SIRPalpha protein protein interaction - HTRF assay qHTS validation (AID 1347058; active = well fitted curve in the direction sought with a large enough effect in the signal ratio, not every such curve was filed as active; the % refers to the signal ratio; also: series mostly up to about 38 µM). The method, boiled down: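 Soluble extracellular domains (6His-CD47, Avi-tag-biotinylated SIRPalpha) in PBS pH 7.4 with 0.05% IGEPAL CA-630. Compounds were preincubated 30 min at RT with CD47 and anti-His-Eu, then SIRPalpha and SAV-XL665 were added. TR-FRET 665/615 ratio.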

The target is the same in experiment [12]. Description: CD47-SIRPalpha protein protein interaction - Alpha assay qHTS validation (AID 1347059; active = well fitted curve in the direction sought with a large enough effect; an effect the other way counts as inactive or inconclusive;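 also: bead proximity luminescence from CD47 binding SIRPalpha after compound preincubation with SIRPalpha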). The method, boiled down: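 In PBS (pH 7.4) with 0.05% IGEPAL CA-630, compound is preincubated with biotin-Avi-SIRPalpha ectodomain before His-CD47 ectodomain and affinity beads are added. Light-protected room-temperature incubations; AlphaScreen readout.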

Results filed as inconclusive are left out. The source made the active and inactive calls. Unless noted, calls follow the shape of the full dose curve.

21 compounds from PubChem BioAssay (NCATS) can be followed below.

T1 sequence (P78324 whole entry, looked up, the tested form may be a part): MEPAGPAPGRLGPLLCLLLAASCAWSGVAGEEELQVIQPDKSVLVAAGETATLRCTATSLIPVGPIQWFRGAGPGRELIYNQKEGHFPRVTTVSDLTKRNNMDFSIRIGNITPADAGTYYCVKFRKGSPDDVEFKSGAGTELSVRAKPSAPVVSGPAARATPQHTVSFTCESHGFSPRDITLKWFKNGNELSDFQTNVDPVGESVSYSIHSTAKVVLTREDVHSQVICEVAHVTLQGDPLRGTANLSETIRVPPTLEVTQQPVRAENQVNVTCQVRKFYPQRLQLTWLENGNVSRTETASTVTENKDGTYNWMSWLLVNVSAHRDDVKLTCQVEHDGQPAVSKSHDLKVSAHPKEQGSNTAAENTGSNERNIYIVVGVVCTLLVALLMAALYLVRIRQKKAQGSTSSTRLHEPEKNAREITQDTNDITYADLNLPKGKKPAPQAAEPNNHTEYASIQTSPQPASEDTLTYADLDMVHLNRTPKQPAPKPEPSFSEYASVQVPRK
T1 sequence (Q08722 whole entry, looked up, the tested form may be a part): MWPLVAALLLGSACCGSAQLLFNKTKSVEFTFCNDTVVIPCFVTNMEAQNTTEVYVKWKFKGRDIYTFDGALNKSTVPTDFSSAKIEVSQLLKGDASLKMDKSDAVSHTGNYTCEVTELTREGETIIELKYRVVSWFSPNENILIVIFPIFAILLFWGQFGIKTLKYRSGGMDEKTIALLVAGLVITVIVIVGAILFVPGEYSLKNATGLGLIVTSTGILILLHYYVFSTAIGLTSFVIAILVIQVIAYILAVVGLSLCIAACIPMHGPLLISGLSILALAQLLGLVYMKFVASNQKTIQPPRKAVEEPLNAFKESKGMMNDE
Chain of Parathyroid hormone/parathyroid hormone-related peptide receptor (Homo sapiens) (Q03431 whole entry, looked up): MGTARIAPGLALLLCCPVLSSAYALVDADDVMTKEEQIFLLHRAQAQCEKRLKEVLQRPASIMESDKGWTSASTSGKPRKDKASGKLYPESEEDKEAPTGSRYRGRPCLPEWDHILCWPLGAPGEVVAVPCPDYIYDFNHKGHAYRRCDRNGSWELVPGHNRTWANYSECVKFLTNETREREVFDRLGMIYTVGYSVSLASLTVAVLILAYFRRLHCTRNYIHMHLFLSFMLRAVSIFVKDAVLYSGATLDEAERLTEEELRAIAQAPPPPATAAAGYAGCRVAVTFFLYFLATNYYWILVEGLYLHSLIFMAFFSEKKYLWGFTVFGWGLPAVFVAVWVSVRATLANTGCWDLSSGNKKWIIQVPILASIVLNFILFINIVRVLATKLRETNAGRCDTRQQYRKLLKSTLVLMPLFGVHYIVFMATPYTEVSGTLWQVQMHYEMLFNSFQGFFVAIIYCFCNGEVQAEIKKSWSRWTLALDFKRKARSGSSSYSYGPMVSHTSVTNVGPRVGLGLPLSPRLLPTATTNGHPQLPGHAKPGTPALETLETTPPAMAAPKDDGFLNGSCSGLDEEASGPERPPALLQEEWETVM
Chain of Atrial natriuretic peptide receptor 2 (Homo sapiens) (P20594 whole entry, looked up): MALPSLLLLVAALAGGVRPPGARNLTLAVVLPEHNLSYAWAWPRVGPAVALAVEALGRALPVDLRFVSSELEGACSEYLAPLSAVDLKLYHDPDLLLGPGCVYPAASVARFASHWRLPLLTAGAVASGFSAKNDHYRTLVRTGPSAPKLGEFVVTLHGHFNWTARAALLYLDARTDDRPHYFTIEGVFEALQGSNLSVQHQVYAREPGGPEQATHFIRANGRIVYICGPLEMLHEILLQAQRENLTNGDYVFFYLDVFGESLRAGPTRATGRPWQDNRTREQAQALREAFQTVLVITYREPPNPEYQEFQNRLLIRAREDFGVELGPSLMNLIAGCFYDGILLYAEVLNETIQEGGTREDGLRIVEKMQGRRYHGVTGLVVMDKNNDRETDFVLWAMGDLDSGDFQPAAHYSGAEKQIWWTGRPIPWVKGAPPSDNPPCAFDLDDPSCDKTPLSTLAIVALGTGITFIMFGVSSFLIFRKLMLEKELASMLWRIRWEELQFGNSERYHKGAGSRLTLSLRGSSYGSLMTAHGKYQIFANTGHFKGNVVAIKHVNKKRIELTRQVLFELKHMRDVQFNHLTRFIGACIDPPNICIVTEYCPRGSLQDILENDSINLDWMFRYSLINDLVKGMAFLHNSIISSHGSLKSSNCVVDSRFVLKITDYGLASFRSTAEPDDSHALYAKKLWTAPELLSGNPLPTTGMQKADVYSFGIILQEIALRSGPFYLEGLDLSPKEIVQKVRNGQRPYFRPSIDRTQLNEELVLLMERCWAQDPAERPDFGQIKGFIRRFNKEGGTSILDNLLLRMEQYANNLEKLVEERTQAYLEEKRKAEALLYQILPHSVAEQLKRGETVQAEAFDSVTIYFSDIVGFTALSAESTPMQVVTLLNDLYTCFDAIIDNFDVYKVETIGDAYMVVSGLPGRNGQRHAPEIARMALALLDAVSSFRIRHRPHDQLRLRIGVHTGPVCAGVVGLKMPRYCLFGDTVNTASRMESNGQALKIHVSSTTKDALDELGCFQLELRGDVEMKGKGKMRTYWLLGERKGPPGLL
Chain of Atrial natriuretic peptide receptor 1 (Homo sapiens) (P16066 whole entry, looked up): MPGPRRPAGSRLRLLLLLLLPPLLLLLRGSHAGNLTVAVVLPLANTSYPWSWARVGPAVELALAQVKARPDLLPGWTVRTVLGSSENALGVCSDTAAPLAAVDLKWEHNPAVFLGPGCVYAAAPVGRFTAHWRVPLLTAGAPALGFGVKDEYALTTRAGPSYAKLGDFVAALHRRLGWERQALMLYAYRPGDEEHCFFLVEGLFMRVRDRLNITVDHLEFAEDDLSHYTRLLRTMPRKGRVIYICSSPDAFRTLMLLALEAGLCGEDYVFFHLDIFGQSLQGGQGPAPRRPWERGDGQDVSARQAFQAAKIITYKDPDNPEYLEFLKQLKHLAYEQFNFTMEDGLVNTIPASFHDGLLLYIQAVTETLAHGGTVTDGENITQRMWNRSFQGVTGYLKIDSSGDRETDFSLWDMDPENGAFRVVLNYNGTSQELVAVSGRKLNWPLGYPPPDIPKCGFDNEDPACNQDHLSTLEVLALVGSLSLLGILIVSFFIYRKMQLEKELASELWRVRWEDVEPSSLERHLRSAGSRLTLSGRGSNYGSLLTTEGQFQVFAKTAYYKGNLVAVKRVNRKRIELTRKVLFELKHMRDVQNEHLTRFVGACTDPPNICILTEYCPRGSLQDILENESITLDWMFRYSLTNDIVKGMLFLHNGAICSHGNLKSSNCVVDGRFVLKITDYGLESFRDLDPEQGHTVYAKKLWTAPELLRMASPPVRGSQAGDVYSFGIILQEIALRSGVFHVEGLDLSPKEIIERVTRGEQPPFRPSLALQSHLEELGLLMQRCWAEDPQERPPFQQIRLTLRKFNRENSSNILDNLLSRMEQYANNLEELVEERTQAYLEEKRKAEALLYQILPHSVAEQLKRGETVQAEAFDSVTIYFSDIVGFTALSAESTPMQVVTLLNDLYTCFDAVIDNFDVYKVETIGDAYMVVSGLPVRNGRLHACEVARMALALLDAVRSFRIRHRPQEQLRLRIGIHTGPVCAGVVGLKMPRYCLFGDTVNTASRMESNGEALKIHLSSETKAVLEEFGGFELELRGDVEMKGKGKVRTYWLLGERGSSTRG

Take `C=CCN1CC[C@]23c4c5ccc(O)c4O[C@@H]2/C(=N/N=C2\CC[C@@]4(O)C6Cc7ccc(O)c8c7[C@@]4(CCN6CC=C)[C@@H]2O8)CC[C@@]3(O)C1C5`: the Potency result in experiment [1], in experiment [2], in experiment [3], in experiment [4], in experiment [5] and in experiment [6] was “inactive” throughout. In addition, the Potency result in [7] is “inactive”.

`NCC(O)c1cc(O)c(O)cc1F` (stereo not drawn): the Potency result in [1], in experiment [2], in [8], in experiment [10], in [12] and in experiment [3] was “inactive” each time. Besides, the Potency entry in experiment [4], in experiment [5], in experiment [6] and in experiment [7] was “inactive” in each case. The compound was classed as inactive in experiment [9] and in [11].

Take `CC(N)[C@H](O)c1ccc(O)c(O)c1` (stereo partly drawn): the Potency result in [1], in experiment [2], in experiment [8], in experiment [10], in experiment [12] and in experiment [3] was “inactive” throughout. For the same compound, the Potency entry in experiment [4], in [5], in experiment [6] and in [7] was “inactive” in each case. For the same compound, the compound was classed as inactive in experiment [9].

On to `c1ccc2c(c1)[I+]c1ccccc1-2`, for which the Potency was 4.14 µM (active) in experiment [1]; 3.01 µM (active) in experiment [2]; 0.927 µM (active) in experiment [8]; 1.58 µM (active) in experiment [5]; 6.31 µM (active) in experiment [6]. Moreover, the Potency entry in [10], in [12] and in experiment [3] was “inactive” in each case. Also, the outcome in experiment [11] was inactive.

Regarding `CC(C)(C)c1cc(C=C(C#N)C#N)cc(C(C)(C)C)c1O`, the values for the Potency in [1], in experiment [2] and in experiment [8] were 0.131 µM (active), 0.301 µM (active) and 0.414 µM (active), respectively. Besides, the Potency result in [10], in experiment [12] and in experiment [3] was “inactive” each time. Besides, the result in experiment [11] was inactive.

In the case of `CN1C2CCC1CC(OC(c1ccccc1)c1ccccc1N)C2` (stereo not drawn), the Potency entry in experiment [1], in experiment [2], in experiment [10], in experiment [12], in [3] and in [4] was “inactive” each time. The Potency result in experiment [5], in experiment [6] and in [7] was “inactive” in each case. Moreover, the compound was classed as inactive in experiment [9] and in experiment [11].

Regarding `COc1ccc2c(c1)[C@@]13CCCC[C@H]1[C@@H](C2)NCC3`, the Potency result in experiment [1], in experiment [2], in experiment [8], in experiment [3], in [4] and in experiment [5] was “inactive” throughout. The Potency result in [6] and in experiment [7] was “inactive” each time.

Take `CN1CC[C@@]2(C)c3cc(OC(=O)Nc4ccccc4)ccc3N(C)[C@@H]12`: the Potency result in experiment [1], in experiment [2], in experiment [8], in experiment [10], in [12] and in experiment [3] was “inactive” in each case. Also, the Potency entry in experiment [4], in experiment [5], in [6] and in experiment [7] was “inactive” each time. In addition, the outcome in [9] was inactive.

As for `Cc1c2ccncc2c(C)c2c1[nH]c1ccccc12`, the Potency entry in experiment [1], in [10], in [12], in experiment [3], in experiment [4] and in [7] was “inactive” throughout. Further, the Potency was 10.7 µM (active) in experiment [2] and 5.21 µM (active) in experiment [8]. In experiment [11], the result was inactive.

Take `CCn1cnc2c(Nc3cccc(Cl)c3)nc(N[C@@H]3CCCC[C@@H]3N)nc21`: the Potency result in experiment [1], in [2], in [10], in experiment [12] and in experiment [3] was “inactive” each time. Moreover, the result in [11] was inactive.

On to `Cc1sc2ccccc2c1CC1=NCCN1`, for which the Potency entry in experiment [1], in experiment [2], in experiment [8], in [10], in [12] and in experiment [3] was “inactive” in each case. Besides, the Potency result in experiment [4], in [5], in experiment [6] and in experiment [7] was “inactive” throughout. In addition, in experiment [9], the outcome was inactive.

For the compound `CC(N)Cc1c[nH]c2ccc(O)cc12` (stereo not drawn), the Potency result in experiment [1], in [2], in experiment [8], in experiment [10], in experiment [12] and in experiment [3] was “inactive” each time. Also, the Potency result in experiment [4], in [5], in [6] and in experiment [7] was “inactive” each time. The compound was classed as inactive in [9] and in experiment [11].

`NC(N)=Nc1ccc2[nH]c3c(c2c1)C[C@@]1(O)[C@H]2Cc4ccc(O)c5c4[C@@]1(CCN2CC1CC1)[C@H]3O5`: the results for the Potency in [1] and in [2] were 6.56 µM (active) and 19 µM (active), respectively. Besides, the call in experiment [9] was inactive. The Potency entry in experiment [10], in [12], in [3], in [4], in [5] and in experiment [6] was “inactive” throughout. For the same compound, the Potency entry in experiment [7] is “inactive”.

Regarding `COc1ccc2c(c1)c(CCN1CCOCC1)c(C)n2C(=O)c1cccc(Cl)c1Cl`, the Potency result in [1], in experiment [2], in experiment [8], in experiment [4] and in experiment [5] was “inactive” in each case.

For the compound `COc1ccc2[nH]c3c(c2c1)CCNC3`, the Potency result in experiment [1], in [2], in [8], in [10], in experiment [3] and in [4] was “inactive” each time. Besides, the Potency entry in experiment [5], in experiment [6] and in [7] was “inactive” in each case. For the same compound, the outcome in experiment [9] was inactive.

For `NC(Cc1ccc(N(CCCl)CCCl)cc1)C(=O)O` (stereo not drawn), the Potency result in experiment [1], in experiment [2], in [8], in experiment [3], in experiment [4] and in [5] was “inactive” in each case. Moreover, the Potency entry in experiment [6] is “inactive”.

Consider `CCCn1c(C)c(C(=O)c2ccc3ccccc3c2)c2ccccc21`, for which the Potency result in experiment [1], in [2], in [8], in experiment [3], in [4] and in experiment [5] was “inactive” each time. In addition, the Potency entry in experiment [6] and in [7] was “inactive” each time.

Take `COc1ccc2c(c1O)-c1cccc3c1[C@@H](C2)N(C)CC3`: the Potency result in experiment [1], in experiment [8], in [3], in experiment [4], in experiment [5] and in [6] was “inactive” each time. Further, the Potency entry in experiment [7] was “inactive”. For the same compound, the outcome in experiment [9] was inactive.

Take `O=S1(=O)N(CCN2CC=C(c3c[nH]c4cc(F)ccc34)CC2)c2cccc3c2N1CCC3`: the Potency result in experiment [1], in experiment [8], in experiment [10], in experiment [12], in experiment [3] and in [4] was “inactive” in each case. Also, the Potency result in experiment [5], in experiment [6] and in experiment [7] was “inactive” each time. Besides, the compound was called inactive in [9].

For `C[C@H](N)CN1CCc2ccc(Br)cc21`, the Potency result in [1], in [8], in [10], in experiment [12], in [3] and in [4] was “inactive” in each case. Besides, the Potency entry in experiment [5], in [6] and in [7] was “inactive” in each case. In addition, the result in [9] was inactive.

As to `CCS(=O)(=O)Nc1cccc(C(=C2CCCCC2)c2cnc[nH]2)c1`, the Potency result in [1], in [8], in [10], in [12], in experiment [3] and in experiment [4] was “inactive” each time. Also, the Potency entry in [5], in experiment [6] and in experiment [7] was “inactive” throughout. The compound was classed as inactive in experiment [9] and in [11].
